Compounds without any hit were thinned out: in the full panel of roughly 83,000, 20% have a hit.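 Cells were grown in 96-well plates and exposed to the test compound at a single concentration for 48 hours; results are reported as percent growth, with values below 10 considered active.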 Values without a mark were called inactive. Calls of active or inactive are those of the source.
These compounds were tested on HL-60(TB) leukemia (assay: NCI-60 one-dose screen, 48 h (100 = growth as untreated, 0 = no growth, -100 = all killed)). Conditions: 10 µM unless noted.
In the case of O=C(CCC(=O)OC1CCCC1)OC1CCCC1, the growth is reported as 103%. O=c1[nH]c2ccccc2cc1-c1nc2ccncc2[nH]1 was tested, and the growth was 25.9%. With O=C1C=C[C@]2(C[C@@H](c3cccc(C(F)(F)F)c3)O[C@@H](c3cccc(C(F)(F)F)c3)O2)O1 the growth was 8.74% (active). Cc1ccccc1N1CCN(C(=S)c2ccccc2)CC1 showed a growth of 108%. C=Cc1cnc(Nc2ccc(OC)cc2)nc1NCCCNC(=O)C1CCC1 showed a growth of 14.6%. NC(=O)CC1(c2ccccc2)CCCCC1 gave a growth of 98.4%. Nc1nnc(CSc2nnc3n(Cc4ccccc4)c(=O)c4c5c(sc4n23)CCCC5)s1 was tested, and the growth was 76.9%. For CCOC(=O)C(=Cc1c(-c2ccccc2)[nH]c2ccccc12)C(=O)OCC, the growth was -52% (active). Work on Cc1ccc(S(=O)(=O)OCC(=O)Nc2ccc(C(=O)O)c(O)c2)cc1 yielded a growth of 60.4%. In the case of O=C(CN1C(=O)NC(c2ccccc2)(c2ccccc2)C1=O)c1ccc(N2CCCC2)cc1, the growth is reported as 85.5%. For c1ccc2c(c1)Nc1ccncc1S2, the growth was 132%. CCN1C(=O)c2ccc3c4c(ccc(c24)C1=O)C(=O)N(CCCNCc1ccccc1OC)C3=O was tested, and the growth was -52.6% (active). Compound CC(=O)CCS(=O)c1ccccc1 (centres undefined) has a growth of 97.4%. For CCCCNC(=O)NS(=O)(=O)c1ccc(N2N=C(c3ccc(C)cc3C)CC2c2ccc(OC)cc2)cc1 (centres undefined), the growth was 17.4%. For O=C1CC(c2ccccc2)Cc2nc3ccc(Br)cc3cc21 (centres undefined), the growth was -28.4% (active). Work on Cc1ccc(CSCc2ccc(C(=O)NC3CC3)o2)cc1 yielded a growth of 59.5%. For CCCC(=O)NC(c1ccc2c(c1)OCO2)c1cc(Cl)c2cccnc2c1O (centres undefined), the growth was -19.5% (active). For CC1OC(OC2C(OC3CCC4(C)C(CCC5(C)C4CC=C4C6CC(C)(C)CCC6(CO)C(O)CC45C)C3(C)C)OC(C(=O)O)C(OC3OC(COC4OC(CO)C(O)C(O)C4O)C(O)C(O)C3O)C2O)C(O)C(O)C1O (centres undefined), the growth was -73% (active). C[C@@H]1CC[C@@H]2[C@@H]1[C@H](OC(=O)c1ccc3ccccc3c1)[C@]1(C3CCCCC3)C[C@@H](OC(=O)CO)[C@@]2(C)O1 gave a growth of 30.6%. With COc1ccc(CNc2c3ccccc3nc3ccccc23)cc1 the growth was 43%. Compound COc1cnc2c(c1)C(=O)c1c-2n(CCCN2CCN(C)CC2)c(=O)c2cc(Cl)ccc12 has a growth of 50.6%. For CN(C)CC(O)c1ccc2cc(Br)c3ccccc3c2c1 (centres undefined), the growth was 43.7%. Compound CCC(c1ccccc1)C(CC)c1ccc(O)c(O)c1 (centres undefined) has a growth of 68%. COc1ccc2c(c1)/C(=C\c1sc(=S)[nH]c1O)C(C(=O)O)=N2 was tested, and the growth was 101%. Work on Nc1n[nH]c2cccc(C#Cc3cccc(C(=O)Nc4cccc(C(F)(F)F)c4)c3)c12 yielded a growth of 30.4%. For CCN1CCN(CC(=O)Nc2nc3ccc(NCc4ccc(Br)cc4)cc3s2)CC1, the growth was 20.1%. Compound CO[C@H]1CC(=O)n2c3ccccc3c3c4c(c5c6ccccc6n1c5c32)C(=O)NC4=O has a growth of 96.9%. For CCCCCC(=O)O[C@]1(C(C)=O)CCC2C3CCC4=CC(=O)CC[C@]4(C)C3CC[C@@]21C (some centres undefined), the growth was -43.2% (active). Work on CN(C)N=Nc1nn(C(=O)Nc2ccc(Cc3ccccc3)cc2)c2ccccc12 yielded a growth of 21.4%. In the case of CCC(OC(=O)CC(C)C)c1ccccc1 (centres undefined), the growth is reported as 102%. For CC1(C)CC[C@]2(C(=O)Nc3ccccn3)CC[C@]3(C)C(=CC[C@@H]4[C@@]5(C)C/C(=C/c6ccncc6)C(=O)C(C)(C)[C@@H]5CC[C@]43C)[C@@H]2C1, the growth was -0.971% (active). With c1ccc(COCC[P+](c2ccccc2)(c2ccccc2)c2ccccc2)cc1 the growth was -52.2% (active). COc1ccc2nc(SCC(=O)Nc3ccccc3C)[nH]c2c1 showed a growth of 100%. C=CC(=O)Nc1cccc(Oc2nc(Nc3ccc(N4CCN(C)CC4)cc3)nc3ccsc23)c1 was tested, and the growth was -62% (active). Work on COc1cc2c(cc1OCCCN1CCN(CCCOc3cc4c(cc3OC)C(=O)N3CC(F)(F)C[C@H]3C=N4)CC1)N=C[C@@H]1CC(F)(F)CN1C2=O yielded a growth of 15.7%. CN(C)c1ccc(C(C#N)(c2ccccc2)c2ccc(N(C)C)cc2)cc1 gave a growth of 61.9%. In the case of CCOC(=O)c1sc(/N=C2\NC(=O)/C(=C/c3ccc(N4CCN(C)CC4)cc3)S2)nc1C, the growth is reported as 100%. O=S1(=O)NCCN1CCNc1nccc(-c2c(-c3cccc(O)c3)nc3sccn23)n1 gave a growth of 111%. With CCCCCCCCCCCCCC[n+]1ccc(C(N)=O)cc1 the growth was -50.6% (active).

Reference: PubChem BioAssay (NCI)
